Measured values published in the supplement of paper PMC12645437, “Orthogonal IMiD-Degron Pairs Induce Selective Protein Degradation in Cells” (ACS Chemical Biology, 2025).
Over roughly 8,300 sequences, “log2 fold change of degron read counts, EGFP-low vs EGFP+ sorted cells (limma voom), compound-induced degradation” has its median near -1.1; the highest 2% begin near 3.2. This excerpt belongs to a sample that is enriched for the highest values.

T1: CRBN, Q96SW2
T1 chain: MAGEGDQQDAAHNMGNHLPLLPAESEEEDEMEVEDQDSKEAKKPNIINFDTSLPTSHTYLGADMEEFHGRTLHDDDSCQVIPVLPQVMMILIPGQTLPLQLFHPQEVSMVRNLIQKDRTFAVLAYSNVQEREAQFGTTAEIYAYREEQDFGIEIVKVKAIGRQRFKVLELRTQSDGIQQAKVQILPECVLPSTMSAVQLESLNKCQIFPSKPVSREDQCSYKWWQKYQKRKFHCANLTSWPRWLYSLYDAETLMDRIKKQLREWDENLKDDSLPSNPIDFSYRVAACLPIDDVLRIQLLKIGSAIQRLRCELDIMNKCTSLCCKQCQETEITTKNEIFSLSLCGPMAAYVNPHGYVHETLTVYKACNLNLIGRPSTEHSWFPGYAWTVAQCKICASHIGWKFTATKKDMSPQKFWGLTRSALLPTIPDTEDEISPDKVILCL


Target: T1, CRBN, Q96SW2
Assay: log2 fold change of degron read counts, EGFP-low vs EGFP+ sorted cells (limma voom), compound-induced degradation; higher = more compound-induced degradation of the degron-EGFP fusion; degrons are variants of IKZF1/3 zinc finger 2; compound dose not given here
Details: Jurkat, 18 h
[1] = compound: compound 19 (5-tert-butyl-thalidomide)
[2] = compound: compound 22 (5-morpholino-thalidomide)
[3] = compound: compound 33 (diphenyl IMiD analogue)
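Also: pooled lentiviral library of zinc finger degron-EGFP fusions in mCherry-positive Jurkat cells, FACS-sorted after compound exposure, with degron abundance counted by next-generation sequencing.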

Sequence	log2 fold change of degron read counts [1]	log2 fold change of degron read counts [2]	log2 fold change of degron read counts [3]	log2 fold change of degron read counts (compound: thalidomide)
FMCEQCGAPFTQKGNLLRHIKL [46F_47M_49E_50Q_52G_53A_54P_55F_67L_, Q9UKT9]	-0.389	-0.627	1.41	-0.399
FTCEICGHIFTQKGNLLRHIKL [46F_47T_49E_50I_52G_53H_54I_55F_67L_, Q9UKT9]	-2.87	-3.7	-2.68	-2.59
FGCDICGANFTQKGNLLRHIKL [46F_47G_49D_50I_52G_53A_54N_55F_67L_, Q9UKT9]	-0.278	-0.474	0.0264	-0.564
FYCNQCGRHFTQKGNLLRHIKL [46F_47Y_49N_50Q_52G_53R_54H_55F_67L_, Q9UKT9]	-2.11	-2.71	-2.01	-2.05
FRCNQCGHLFTQKGNLLRHIKL [46F_47R_49N_50Q_52G_53H_54L_55F_67L_, Q9UKT9]	-2.18	-2.82	-2.46	-2.45
LFCNQCGFACTQKGNLLRHIKL [46L_47F_49N_50Q_52G_53F_54A_55C_67L_, Q9UKT9]	-0.744	-1.36	-1.06	-1.14
LACNQCGFECTQKGNLLRHIKL [46L_47A_49N_50Q_52G_53F_54E_55C_67L_, Q9UKT9]	-2.6	-2.34	-2.97	-2.24
FYCNQCGRLFTQKGNLLRHIKL [46F_47Y_49N_50Q_52G_53R_54L_55F_67L_, Q9UKT9]	-1.45	-2.33	-2.01	-1.7
FKCDVCGAVFTQKGNLLRHIKL [46F_47K_49D_50V_52G_53A_54V_55F_67L_, Q9UKT9]	-3.26	-3.42	-3.55	-2.43
FVCDQCGAEFTQKGNLLRHIKL [46F_47V_49D_50Q_52G_53A_54E_55F_67L_, Q9UKT9]	-3.02	-2.35	-2.96	-1.78
FCCNQCGASFTQKGNLLRHIKL [46F_47C_49N_50Q_52G_53A_54S_55F_67L_, Q9UKT9]	-1.43	-1.92	-0.445	-1.53
LWCEICGFLCTQKGNLLRHIKL [46L_47W_49E_50I_52G_53F_54L_55C_67L_, Q9UKT9]	1.13	1.39	1.44	0.295
FKCNICGAHFTQKGNLLRHIKL [46F_47K_49N_50I_52G_53A_54H_55F_67L_, Q9UKT9]	-1.74	-2.18	-2.99	-1.98
FQCDICGAIFTQKGNLLRHIKL [46F_47Q_49D_50I_52G_53A_54I_55F_67L_, Q9UKT9]	-1.32	2.34	1.7	3.47
FYCNVCGAIFTQKGNLLRHIKL [46F_47Y_49N_50V_52G_53A_54I_55F_67L_, Q9UKT9]	-0.301	0.0156	-0.132	-1.44
FHCPVCGAIFTQKGNLLRHIKL [46F_47H_49P_50V_52G_53A_54I_55F_67L_, Q9UKT9]	0.164	0.683	1.33	-0.0983
FVCPVCGAIFTQKGNLLRHIKL [46F_47V_49P_50V_52G_53A_54I_55F_67L_, Q9UKT9]	-1.21	0.225	1.42	1.3
FGCPVCGAIFTQKGNLLRHIKL [46F_47G_49P_50V_52G_53A_54I_55F_67L_, Q9UKT9]	3.73	2.12	2.5	0.899
FKCDICGAIFTQKGNLLRHIKL [46F_47K_49D_50I_52G_53A_54I_55F_67L_, Q9UKT9]	-2.93	-3.42	-2.93	-2.01
FQCPVCGAIFTQKGNLLRHIKL [46F_47Q_49P_50V_52G_53A_54I_55F_67L_, Q9UKT9]	-0.448	3.15	2.64	3.53
FRCNVCGAIFTQKGNLLRHIKL [46F_47R_49N_50V_52G_53A_54I_55F_67L_, Q9UKT9]	-1.97	-2.04	-0.492	-0.595
FRCPVCGAIFTQKGNLLRHIKL [46F_47R_49P_50V_52G_53A_54I_55F_67L_, Q9UKT9]	-1.67	-0.943	0.606	0.832
FCCDICGAIFTQKGNLLRHIKL [46F_47C_49D_50I_52G_53A_54I_55F_67L_, Q9UKT9]	-0.218	0.0957	1.18	0.132
FFCPVCGAIFTQKGNLLRHIKL [46F_47F_49P_50V_52G_53A_54I_55F_67L_, Q9UKT9]	1.97	2.07	0.852	0.24
FQCNVCGAIFTQKGNLLRHIKL [46F_47Q_49N_50V_52G_53A_54I_55F_67L_, Q9UKT9]	-1.8	1.3	1.44	3.37
